Hit rate of the full screen: of about 48,000 compounds, about 13,000 (27%) showed an effect of 50% or more. Some of the results follow.

Data on 33 compounds can be found in ChEMBL document CHEMBL3988442, “University of Dundee, Small-Polar-MMV Screening Library” (2021).

For the assay, the system named is Wolbachia pipientis. In words: Anti-Wolbachia Cell-Based Screen. The assay is classed as functional. On the set-up: scale not given: in the data most compounds retested in dose-response had high values. The note with it: 5 µM.
As for `O=C1O[C@@H]2CN(Cc3ccncc3)C[C@@H]2N1CCCN1CCOCC1`, the “Percent Effect” value is recorded as -10.63%.

Take `CS(=O)(=O)NC[C@@H]1OC[C@H]2CN(C(=O)c3ccc[nH]3)CC[C@H]21`: the “Percent Effect” value is recorded as -14.53%.

Take `Cc1cc(C)c2cc(CNCC3CCCO3)c3nn(C)c(=O)n3c2c1` (stereo not drawn): the “Percent Effect” value is recorded as -6.505%.

With `CCOc1ccc([C@@H]2N[C@H](c3nccs3)Cc3ccsc32)cc1OC`, the “Percent Effect” value was 113.5%.

In the case of `O=C(Cc1ccc2c(c1)OCO2)N1CCN(c2ccncc2)CC1`, the “Percent Effect” value is listed as -22.19%.

As for `Cc1ccc(CN(C)C(=O)c2cccc(NC(N)=O)c2)o1`, the “Percent Effect” value is recorded as -0.4854%.

As for `Cc1c[nH]c(CN2CCOC(c3ccc(F)cc3)C2)c(C)c1=O` (stereo not drawn), the “Percent Effect” value is recorded as 1.733%.

Regarding `O=C(N[C@@H]1CCN(c2nc3ccccc3o2)C[C@H]1O)c1cnccn1`, the “Percent Effect” value was determined as 6.046%.

In the case of `CC(C)CCN1N=C(C(=O)N2CCCCCC2)S(=O)(=O)c2ccccc21`, the “Percent Effect” value is 20.76%.

Regarding `COCc1nc(CN2CCC3(CCCO3)CCC2=O)no1` (stereo not drawn), the “Percent Effect” value was found to be -11.19%.

In the case of `CCC(O)c1nc2c([nH]1)CC(C)(C)CNC2=O` (stereo not drawn), the “Percent Effect” value stood at 130.2%.

Regarding `Cc1ccc(-c2ncc(C(=O)N3CCCN4CCC[C@H]4C3)c(O)n2)cc1`, the “Percent Effect” value was -8.702%.

Turning to `CCOc1cc(NC(=O)NCCn2cnnc2CC)ccc1C`, the “Percent Effect” value is listed as -0.5638%.

Regarding `CC(C(=O)NCC1CCCCC1)S(=O)(=O)Cc1csc(-c2cccs2)n1` (stereo not drawn), the “Percent Effect” value amounted to -22.28%.

Consider `CCc1nc(N)sc1C(=O)N1CCCC(COc2cccc(C)c2)C1` (stereo not drawn), for which the “Percent Effect” value was -15.03%.

As for `Cn1ccnc1CN1CCc2ncnc(N3CCCC(C#N)C3)c2CC1` (stereo not drawn), the “Percent Effect” value was determined as 91.92%.

`Cc1nc2n(n1)CC(Nc1ncnc3c1CCC3)CC2` (stereo not drawn): the “Percent Effect” value was 2.355%.

With `Cc1cc(N(C)CCn2ccnc2C)n2nccc2n1`, the “Percent Effect” value is 3.132%.

In the case of `Cc1nc2c(C#N)cnn2c(C)c1CCC(=O)N(C)C(C)C(C)C` (stereo not drawn), the “Percent Effect” value is given as 7.938%.

With `Cc1nc(N)ncc1C(=O)N1CCCC1(C)C(=O)N(C)C` (stereo not drawn), the “Percent Effect” value is recorded as 88.37%.

As for `O=C(c1cc(-c2ccco2)nc2c(Cl)cccc12)N1CCS(=O)(=O)CC1`, the “Percent Effect” value amounted to -1.812%.

For `COc1cc(CNCc2c(C)nn(C)c2N(C)C)ccc1C`, the “Percent Effect” value is 5.351%.

Take `Fc1cccc(CNc2cncc(-n3cccn3)n2)c1`: the “Percent Effect” value was 9.755%.

For the compound `COCCNC(=O)CCNc1ccc(Cl)cn1`, the “Percent Effect” value is -1.356%.

With `COC(=O)c1cccn1C1CCN(S(=O)(=O)c2ccccc2)CC1`, the “Percent Effect” value was found to be 89.91%.

Regarding `Cn1cc(C(=O)N2CCCC(c3ccncc3)C2)cn1` (stereo not drawn), the “Percent Effect” value was 78.37%.

For the compound `CCc1ccccc1NC(=O)NCc1nnc(SC)n1C`, the “Percent Effect” value was determined as 130.1%.

With `NC(=O)[C@@H]1Cc2ccccc2CN1CCC(=O)N1CCOCC1`, the “Percent Effect” value is reported as 8.62%.

For the compound `O=C(NCCOc1ccccc1)c1ccc2c(c1)C(=O)NC2=O`, the “Percent Effect” value was -4.876%.

For the compound `COC(=O)CC(NC(=O)c1cccc(CS(C)(=O)=O)c1)c1cccs1` (stereo not drawn), the “Percent Effect” value is 18.46%.

In the case of `CSc1nnc(CC2CCN(C(=O)COc3cccnc3)CC2)n1C`, the “Percent Effect” value is recorded as 8.261%.

`Cn1cc(C[C@H]2[C@H](N3CCOCC3)CCN2c2ncc(F)cn2)cn1.O=C(O)C(F)(F)F`: the “Percent Effect” value is -13.6%.

Take `CCCc1nc(C)c(C(=O)NCCN2CCOCC2)s1`: the “Percent Effect” value is listed as 118.3%.
